# Test results reported in PubChem BioAssay (NCI).
# This is part of a sample that, as a whole, favours compounds with a hit. Of some 83,000 tested, about 20% had one in any assay.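 Treatment: one concentration, 48 hours, 96-well format. Scoring: percent growth, with anything below 10 considered active.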 A number with no mark means an inactive call. Calls of active or inactive are those of the source.
# How the values were obtained:
# Test in all cases: NCI-60 one-dose screen, 48 h (100 = growth as untreated, 0 = no growth, -100 = all killed)
# Details in all cases: 10 µM unless noted
# DU-145 prostate = tested on: DU-145 prostate
# K-562 leukemia = tested on: K-562 leukemia
# MALME-3M melanoma = tested on: MALME-3M melanoma
# MDA-MB-231 breast = tested on: MDA-MB-231 breast
# RXF 393 renal = tested on: RXF 393 renal
# SF-268 CNS = tested on: SF-268 CNS
# SF-295 CNS = tested on: SF-295 CNS
# SF-539 CNS = tested on: SF-539 CNS
# UACC-257 melanoma = tested on: UACC-257 melanoma
# M14 melanoma = tested on: M14 melanoma
# HCT-15 colon = tested on: HCT-15 colon
# HT29 colon = tested on: HT29 colon
# SNB-75 CNS = tested on: SNB-75 CNS
# SNB-19 CNS = tested on: SNB-19 CNS
# U251 CNS = tested on: U251 CNS
# PC-3 prostate = tested on: PC-3 prostate
# SK-MEL-5 melanoma = tested on: SK-MEL-5 melanoma
# UACC-62 melanoma = tested on: UACC-62 melanoma
# LOX IMVI melanoma = tested on: LOX IMVI melanoma
# SK-MEL-28 melanoma = tested on: SK-MEL-28 melanoma
SMILES,growth (DU-145 prostate),growth (K-562 leukemia),growth (MALME-3M melanoma),growth (MDA-MB-231 breast),growth (RXF 393 renal),growth (SF-268 CNS),growth (SF-295 CNS),growth (SF-539 CNS),growth (UACC-257 melanoma),growth (M14 melanoma),growth (HCT-15 colon),growth (HT29 colon),growth (SNB-75 CNS),growth (SNB-19 CNS),growth (U251 CNS),growth (PC-3 prostate),growth (SK-MEL-5 melanoma),growth (UACC-62 melanoma),growth (LOX IMVI melanoma),growth (SK-MEL-28 melanoma)
Fc1cc2[nH]ncc2c2c3c(c(-c4cn[nH]c4)nc12)CCCC3,7.37% (active),15.4%,-14.8% (active),3.56% (active),-56% (active),3.1% (active),9.21% (active),-30.7% (active),-22.2% (active),1.03% (active),4.51% (active),11%,3.38% (active),8.75% (active),-1.45% (active),7.08% (active),-69.4% (active),-48% (active),0.769% (active),2.87% (active)
CCOC(=O)Nc1ccc2c(c1)/C(=N\NC(=S)NC)c1ccccc1-2,88.9%,77.2%,115%,65%,7.59% (active),101%,46.8%,71.4%,107%,78.2%,66.7%,88%,96.2%,71.8%,62%,81.8%,73.5%,71.9%,67.1%,82.7%
COc1cc(C(=O)/C=C/c2c(-c3ccc(F)cc3)nc3sccn23)cc(OC)c1OC,27.4%,39.1%,33.6%,51%,-50.6% (active),25.4%,3.82% (active),-57.9% (active),39.9%,35.3%,27.8%,5.08% (active),32.3%,10%,5.59% (active),19.9%,-50.5% (active),23.3%,15.6%,52.2%
FC(F)(F)c1ccc2c(c1)Sc1ccccc1N2,97.1%,93.6%,100%,99.5%,96.6%,92.9%,97.2%,97.8%,112%,98.3%,92.2%,102%,89%,95.9%,91.5%,93.9%,98.1%,85.3%,104%,110%
COc1cc(NCc2ccccc2O)c2ncccc2c1,112%,97.3%,92.9%,91.3%,100%,110%,129%,86%,109%,94.4%,77.8%,102%,64.5%,92.8%,98.9%,83.6%,101%,95%,83.9%,111%
CCOC(=O)c1nn(C2CCCCO2)c2ccc(NC(=O)CN3CCCC3)cc12 (stereo not given),104%,100%,102%,104%,133%,93%,98.5%,95.7%,91.3%,98.2%,106%,111%,79%,95.8%,94.8%,107%,103%,98.5%,97.3%,105%
C[n+]1c2ccccc2nc2c(N)cc(N)cc21,93.5%,36.4%,3.51% (active),87.3%,112%,24.8%,89.5%,48.6%,92.8%,96%,110%,84.7%,75.2%,-5.7% (active),8.86% (active),77.6%,56.9%,93%,77.3%,109%
C=C(C)[C@@H]1CC[C@]2(C)[C@H](CC=C3[C@@H]4[C@@H](C)[C@H](C)CC[C@]4(C(N)=O)CC[C@]32C)[C@@]1(C)CCC#N,-0.419% [100 µM] (active),7.42% [100 µM] (active),-65.5% [100 µM] (active),-55.4% [100 µM] (active),-72.2% [100 µM] (active),15.2% [100 µM],5.51% [100 µM] (active),-63.1% [100 µM] (active),-11.4% [100 µM] (active),-3.77% [100 µM] (active),9.25% [100 µM] (active),-32.6% [100 µM] (active),-5.4% [100 µM] (active),16.2% [100 µM],-59.3% [100 µM] (active),12.2% [100 µM],-87.9% [100 µM] (active),-63.9% [100 µM] (active),-92.9% [100 µM] (active),-67.8% [100 µM] (active)
NS(=O)(=O)c1ccc(CCN2C(=O)/C(=C\c3ccccc3)C=C2c2ccc(Cl)cc2)cc1,115%,94.8%,95.1%,86.2%,91%,90.6%,100%,99.9%,104%,99%,99.2%,107%,59.3%,87%,98.9%,90%,98.7%,81.9%,99.8%,101%
CCCC(NC(=O)OCc1ccccc1)C(=O)O (stereo not given),107%,107%,88.8%,75.9%,90.5%,104%,92.3%,95.9%,36.1%,93.1%,103%,104%,84%,99.4%,104%,93.8%,90.1%,89.6%,99.5%,92.8%
COc1ccc(/C=C2\N=C(Nc3ccccc3)N(NC(=O)c3ccccn3)C2=O)cc1,109%,81.1%,105%,94.6%,95.8%,101%,98.2%,98.3%,108%,101%,91.6%,112%,72.4%,87.2%,95.8%,101%,93.4%,86.2%,95.5%,102%
CC(C)(C)c1cc(C(=O)Nc2ccc(C(=O)NCCN)cc2)cc(C(C)(C)C)c1,40.5%,-42.5% (active),15.1%,-43.7% (active),19.5%,57%,36.4%,-52.8% (active),68.6%,-71% (active),76.6%,-21.7% (active),55.6%,33.6%,-6.92% (active),25.9%,23.8%,-71.8% (active),-65.5% (active),-64.4% (active)
C=C(C)[C@@H]1CC[C@]2(C(N)=O)CC[C@]3(C)[C@H](CC[C@@H]4[C@@]5(C)CC[C@H](O)C(C)(C)[C@@H]5CC[C@]43C)[C@@H]12,-33% [100 µM] (active),4.57% [100 µM] (active),-57.1% [100 µM] (active),-28.4% [100 µM] (active),-49.3% [100 µM] (active),4.41% [100 µM] (active),-57.7% [100 µM] (active),-70.5% [100 µM] (active),-6.08% [100 µM] (active),8.8% [100 µM] (active),6.36% [100 µM] (active),-49.5% [100 µM] (active),-39.1% [100 µM] (active),1.3% [100 µM] (active),-69.3% [100 µM] (active),-24.5% [100 µM] (active),-39.6% [100 µM] (active),-23.2% [100 µM] (active),-72.8% [100 µM] (active),0.379% [100 µM] (active)
COc1ccc2nc3c(cc2c1)C(=O)CC(c1ccccc1)C3 (stereo not given),1.12% (active),13.2%,47.7%,54.6%,-2.76% (active),53.9%,31%,7.92% (active),82.9%,9.28% (active),24.8%,9.97% (active),-9.09% (active),34.3%,45%,28.8%,30.2%,36.9%,36.1%,54.6%
COc1ccc(NCc2cn(-c3ccc(C(=O)O)cc3)nc2-c2ccc(C(=O)O)cc2)cc1C(F)(F)F,96.3%,111%,77.9%,81.8%,89.8%,99.3%,97.2%,86.7%,100%,96.9%,105%,101%,84%,96.4%,93.7%,102%,94.8%,94.3%,97.4%,97.3%
